The record followed here is the supplement of paper PMC6555819.

What all share (test): PBM binding z-score (relative to random genomic background probes); higher = stronger binding; sequences stand for … in GC…GCGATTGACAGCGTAGAATGAAGG
Experiment [1] relates to PPARg:RXRa DBDmut IVT, anti-RXR (DBD mutation: RXRa K156A/R161A, NR concentration 270 nM, RXRa partner concentration 90 nM). In a few lines:
(§1)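 Ligand-free nuclear receptor dimers were bound for 1 h to custom Agilent 4×180K protein-binding microarrays. Detection used antibodies against each partner (one per run). Binding z-scores rest on regression-normalized fluorescence, with random background probes as the reference.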

Experiment [2] deals with PPARg:RXRa IVT, anti-PPARg (NR concentration 270 nM, RXRa partner concentration 90 nM). In a few lines:
as §1

Experiment [3] relates to PPARg DBDmut:RXRa IVT, anti-PPARg (DBD mutation: PPARg1 K132A/R137A, NR concentration 270 nM, RXRa partner concentration 90 nM). In short, it runs like this:
as §1

Experiment [4] deals with PPARg DBDmut IVT, anti-PPARg (DBD mutation: PPARg1 K132A/R137A, NR concentration 270 nM). In a few lines: as §1
Experiment [5] relates to PPARg homodimer (NR concentration 180 nM). In a few lines:
as §1

Experiment [6] has as its system PXR:RXRa (NR concentration 270 nM, RXRa partner concentration 90 nM). In short, it runs like this: as §1
The test system of experiment [7] is PXR homodimer (NR concentration 270 nM). In short, it runs like this:
as §1

The subject of experiment [8] is RARa:RXR (NR concentration 270 nM, RXRa partner concentration 90 nM). In short, it runs like this:
as §1

For experiment [9], the system named is RARa homodimer (NR concentration 270 nM). In a few lines:
as §1

The test system of experiment [10] is RARb:RXRa (NR concentration 270 nM, RXRa partner concentration 90 nM). In short, it runs like this: as §1
The test system of experiment [11] is RARb homodimer (NR concentration 270 nM). In a few lines: as §1
Experiment [12] concerns RARg:RXRa (NR concentration 270 nM, RXRa partner concentration 90 nM). In short, it runs like this: as §1
The test system of experiment [13] is RARg homodimer (NR concentration 270 nM). In short, it runs like this:
as §1

Experiment [14] deals with RXRa DBDmut IVT, anti-RXR (DBD mutation: RXRa K156A/R161A, NR concentration 90 nM). In short, it runs like this: as §1
For experiment [15], the system named is RXRa homodimer (NR concentration 180 nM). In short, it runs like this: as §1
In experiment [16] the test system is THRa:RXRa (NR concentration 90 nM, RXRa partner concentration 90 nM). In a few lines: as §1
The subject of experiment [17] is THRa homodimer (NR concentration 90 nM). In a few lines:
as §1

For experiment [18], the system named is VDR homodimer (NR concentration 270 nM). In short, it runs like this: as §1

On to AGTCAAAGTTAACTAGGTAACGTAAGATTCAGCT, for which the PBM binding z-score in experiment [1] is 3.88; in experiment [2] it was 4.72; in experiment [3], 1; in experiment [4] it was 1.26; in experiment [5], 0.27; in experiment [6], -0.0411. For the same sequence, the PBM binding z-score in [7] was -0.0667; in experiment [8], 0.226; in experiment [9], 0.167; in experiment [10], 0.61; in experiment [11], -0.331; in experiment [12] it was 0.302. For the same sequence, the PBM binding z-score in [13] was 0.566; in [14] it was -0.266; in [15] it was 0.258; in experiment [16] it was 0.564; in experiment [17] it was -0.252; in experiment [18], -0.183.

Regarding GCTGCTAGGTCACCTGATGGTCAGCTAAAGCTCG, the PBM binding z-score in [1] stood at 4.7; in experiment [2], 4.09; in experiment [3] it was 0.447; in experiment [4], 0.446; in [5], 1.57; in experiment [6], 1.2. For the same sequence, the PBM binding z-score was -0.963 in experiment [7]; 2.67 in experiment [8]; -0.925 in [9]; 3.86 in experiment [10]; 3.33 in experiment [11]; 4.88 in [12]. Also, the PBM binding z-score is 5.27 in experiment [13]; 1.18 in experiment [14]; 2.64 in experiment [15]; 3 in experiment [16]; 1.57 in experiment [17]; -0.0693 in experiment [18].

Take ACTAGTTGGCCAGCTGAGGTCACACACAATTCGG: the PBM binding z-score in [1] was found to be 0.715; in experiment [2], 1.85; in [3] it was 0.578; in experiment [4] it was 0.0549; in experiment [5], 2.34; in experiment [6], 4.59. Also, the PBM binding z-score in [7] was 1.49; in experiment [8], 4.57; in experiment [9] it was 0.503; in experiment [10], 3.19; in [11] it was 3.96; in experiment [12], 3.64. Also, the PBM binding z-score stood at 3.6 in experiment [13]; 0.874 in experiment [14]; 4.1 in experiment [15]; 4.47 in experiment [16]; 5.09 in experiment [17]; 2.74 in experiment [18].

For AATACAGGGTCACTAGGCCAGAGTCGGTACGAAT, the PBM binding z-score in [1] amounted to 4.04; in experiment [2], 5.73; in experiment [3] it was 1.74; in experiment [4] it was 1.6; in experiment [5], 2.69; in experiment [6], 3.08. The PBM binding z-score in [7] is 0.172; in experiment [8] it was 4.13; in experiment [9], 1.14; in [10], 4.1; in experiment [11], 3.25; in experiment [12] it was 5.29. The PBM binding z-score in experiment [13] worked out at 4.87; in experiment [14], 2.71; in experiment [15], 5.3; in [16], 3.43; in experiment [17] it was 1.24; in [18], 2.7.

With TCTCGGAGGGCACGAAAGGTCAGAGCTCGACATC, the PBM binding z-score in [1] is 1.78; in experiment [2] it was 2.45; in experiment [3], -0.111; in [4], -0.16; in experiment [5], 3; in [6] it was 5.57. For the same sequence, the PBM binding z-score stood at 0.576 in experiment [7]; 5.45 in experiment [8]; 0.74 in experiment [9]; 4.79 in experiment [10]; 5.03 in [11]; 6.01 in experiment [12]. The PBM binding z-score was 6.16 in experiment [13]; 1.09 in experiment [14]; 5.58 in experiment [15]; 4.4 in [16]; 0.163 in experiment [17]; 1.1 in experiment [18].

On to CCAACTAGGTCATCCAGGACAGTGAATACATTGA, for which the PBM binding z-score was found to be 7.67 in experiment [1]; 7.53 in experiment [2]; 1.61 in [3]; 1.62 in experiment [4]; 2.3 in experiment [5]; 1.94 in experiment [6]. In addition, the PBM binding z-score is 1.63 in [7]; 2.35 in [8]; 1.24 in [9]; 3.89 in [10]; 3.44 in experiment [11]; 3.88 in experiment [12]. The PBM binding z-score in [13] is 4.83; in experiment [14], 2.49; in experiment [15] it was 2.77; in [16], 3.79; in experiment [17] it was 2.61; in [18], 2.63.

As to CGTCCAAGGTCATAGGAGGTCAGTGAAGACAGAT, the PBM binding z-score in experiment [1] is 3.11; in [2] it was 4.48; in [3], 0.77; in experiment [4] it was -0.116; in [5], 3.31; in experiment [6], 6.64. Also, the PBM binding z-score stood at 4.38 in [7]; 5.77 in [8]; 1.77 in [9]; 5.4 in experiment [10]; 5.19 in experiment [11]; 6.63 in experiment [12]. Further, the PBM binding z-score is 7.12 in experiment [13]; 3.93 in experiment [14]; 6.4 in [15]; 5.42 in [16]; 3.01 in experiment [17]; 4.13 in [18].
